Results on 9 compounds are retold here after PubChem BioAssay.

A short description of assay [1]: resazurin metabolic signal in HepG2 cells – cell-based, resazurin fluorescence, 24 h, PK04 Diversity Set, profiling panel (AID 1172). Note: test concentration not given here. Particulars: HepG2 viability, higher = more signal. (In general: Alamar Blue is a resazurin reagent that responds to reducing activity.)
A short description of assay [2]: budding yeast growth changes without added modifier – OD600, strain BY4716, 24 h, basal condition, primary screen (AID 1173). To be noted: S. cerevisiae BY4716 growth, OD600, 24 h; higher = more signal, called active from +8 up or from −8 down.
Assay [3] is described as follows: viability profiling in MM1S myeloma cells – cell-based, resazurin fluorescence, basal, 24 h, PK04 Diversity Set, profiling panel (AID 1174).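 Note: MM1S multiple myeloma cell line; test concentration not given here.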 Particulars: higher = more signal, called active from +8 up or from −8 down.
For assay [4], the target named is Dihydroorotate dehydrogenase (quinone), mitochondrial (Plasmodium falciparum (isolate 3D7)) (UniProt Q08210). In words: inhibition of P. falciparum DHODH – biochemical, C-terminal His tag, absorbance 600 nm, primary screen (AID 1175).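 Note: recombinant parasite enzyme with a five histidine tag at its C terminus; test concentration not given here.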 To be noted: PfDHODH enzyme, DCIP absorbance 600 nm; higher = more signal, called active from +8 up or from −8 down.
Dihydroorotate dehydrogenase (quinone), mitochondrial (Plasmodium falciparum (isolate 3D7)), sequence (Q08210 whole entry, looked up): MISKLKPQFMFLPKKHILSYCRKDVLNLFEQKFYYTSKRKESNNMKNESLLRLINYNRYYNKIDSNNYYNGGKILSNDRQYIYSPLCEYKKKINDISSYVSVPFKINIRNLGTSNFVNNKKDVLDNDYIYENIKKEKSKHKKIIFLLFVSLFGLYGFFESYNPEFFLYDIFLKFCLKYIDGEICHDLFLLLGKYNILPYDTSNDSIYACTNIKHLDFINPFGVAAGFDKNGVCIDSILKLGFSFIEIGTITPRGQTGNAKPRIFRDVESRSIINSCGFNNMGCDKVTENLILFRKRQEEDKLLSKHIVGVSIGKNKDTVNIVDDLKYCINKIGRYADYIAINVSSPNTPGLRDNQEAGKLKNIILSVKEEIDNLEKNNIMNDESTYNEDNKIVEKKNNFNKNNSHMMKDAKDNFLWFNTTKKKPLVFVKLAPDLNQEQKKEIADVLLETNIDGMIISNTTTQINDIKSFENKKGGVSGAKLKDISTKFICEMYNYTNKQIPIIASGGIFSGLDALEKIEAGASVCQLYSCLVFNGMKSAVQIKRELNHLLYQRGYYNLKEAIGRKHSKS
The nature of assay [5]: inhibition of PAO1 biofilm formation – strain PAO1, LB-PBS medium, absorbance 600 nm, primary screen (AID 1176). Note: test concentration not given here. To be noted: P. aeruginosa PAO1 growth/biofilm, A600, 12 h; higher = more signal.
Assay [6] in a line: growth modulation of vineyard yeast isolate – strain RM11-1a, OD600, basal, 24 h, primary screen (AID 1177).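 Note: cultures grown under basal conditions with no added stressor; test concentration not given here.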 To be noted: S. cerevisiae RM11-1a growth, OD600, 24 h; higher = more signal, called active from +8 up or from −8 down.
Assay [7] is described as follows: growth of efflux-deficient E. coli DRC39 – strain DRC39, OD650, 24 h, E. coli filamentation inducers, primary screen (AID 1178).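 Note: growth measured as culture turbidity by optical density at 650 nm; test concentration not given here.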 Particulars: E. coli DRC39 acrAB, higher = more signal, called active from +8 up or from −8 down.
Assay [8] is described as follows: growth of efflux-deficient E. coli DRC39 – strain DRC39, OD650, 48 h, E. coli filamentation inducers, primary screen (AID 1179).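 Note: screen aims at cell division blockers that make cells filament.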 To be noted: E. coli DRC39 delta-acrAB growth, higher = more signal, called active from +8 up or from −8 down.
Assay [9] can be described thus: viability profiling in RPMI8226 myeloma cells – cell-based, resazurin fluorescence, basal, 24 h, PK04 Diversity Set, profiling panel (AID 1180).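 Note: RPMI8826 multiple myeloma cell line at 5000 cells per well; test concentration not given here.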 Particulars: higher = more signal.
The target of assay [10] is E3 ubiquitin-protein ligase XIAP (Homo sapiens) (UniProt P98170). In words: small molecules binding XIAP protein – biophysical, small-molecule microarray, fluorescence 635 nm, primary screen (AID 1181).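 Note: score merges 667 nm emission and signal to noise over triplicate slides.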 To be noted: higher = more signal.
E3 ubiquitin-protein ligase XIAP (Homo sapiens), sequence (P98170 whole entry, looked up): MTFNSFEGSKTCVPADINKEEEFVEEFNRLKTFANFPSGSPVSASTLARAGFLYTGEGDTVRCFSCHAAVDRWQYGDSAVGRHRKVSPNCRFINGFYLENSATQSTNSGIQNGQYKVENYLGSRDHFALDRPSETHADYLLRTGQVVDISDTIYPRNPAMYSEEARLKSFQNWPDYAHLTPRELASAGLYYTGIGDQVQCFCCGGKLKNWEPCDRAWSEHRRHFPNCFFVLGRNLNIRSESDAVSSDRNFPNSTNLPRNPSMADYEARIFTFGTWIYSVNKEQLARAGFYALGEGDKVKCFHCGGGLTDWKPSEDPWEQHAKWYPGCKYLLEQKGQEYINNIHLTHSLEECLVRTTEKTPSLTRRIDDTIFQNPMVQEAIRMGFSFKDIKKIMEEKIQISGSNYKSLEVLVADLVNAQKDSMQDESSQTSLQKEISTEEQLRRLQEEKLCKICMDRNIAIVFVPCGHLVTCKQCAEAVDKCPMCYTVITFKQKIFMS

Activity calls are given as the source filed them. Unless noted, the rule behind the calls is not given here.

For `CCOC(=O)C[C@H]1[C@H](OC(=O)Cc2ccc3c(c2)OCO3)[C@@H](NC(=O)c2ccc(-c3ccccc3)cc2)c2cc(OCCCO)ccc2N1C(=O)Cc1ccc(OC)cc1`, the z-score is 0.366 in assay [1]; -1.02 (inactive) in assay [2]; 0.322 (inactive) in assay [3]; -0.0178 (inactive) in assay [5]; -1.82 (inactive) in [6]; 0.261 (inactive) in assay [7]. Further, the z-score in assay [8] was 0.877 (inactive); in assay [9] it was 0.489. Also, the composite z-score in assay [4] was -1.32 (inactive); in assay [10], 0.179.
On to `CN(C)C(=O)[C@]1(Cc2ccccc2CN=[N+]=[N-])N=C(c2ccc(OCCCO)cc2)O[C@@H]1c1ccccc1CN=[N+]=[N-]`, for which the z-score is -0.053 in assay [1]; -0.868 (inactive) in [2]; -1.19 (inactive) in [3]; 1.06 (inactive) in assay [5]; -0.111 (inactive) in assay [6]; 0.187 (inactive) in [7]. Also, the z-score in [8] was -0.719 (inactive); in assay [9] it was -1.1. Further, the figures for the composite z-score in assay [4] and in assay [10] were 0.587 (inactive) and 0.0015, respectively.
In the case of `COCCOC(=O)N1C(=O)[C@@]2(c3cc(C#CC4=CCCCC4)ccc31)[C@H](c1ccc(O)cc1)N1[C@H](c3ccccc3)[C@H](c3ccccc3)OC(=O)[C@H]1[C@@H]2C(N)=O`, the z-score in [1] was -0.74; in assay [2], -0.167 (inactive); in assay [3], -1.85 (inactive); in assay [5], 0.318 (inactive); in assay [6], 0.654 (inactive); in [7], 0.066 (inactive). Besides, the z-score in [8] was 0.552 (inactive); in [9], -2.95. The composite z-score was -1.06 (inactive) in assay [4] and 0.0435 in [10].
In the case of `COC(=O)[C@@]1(Cc2ccc(F)cc2)[C@@H]2[C@@H](CC(=O)[C@H]2CC(=O)C(=O)N(C)C)CN1C(=O)c1ccccc1`, the z-score in [1] was -2.11; in assay [2], 1.52 (inactive); in assay [3] it was -1.4 (inactive); in assay [5] it was 0.784 (inactive); in assay [6], 0.438 (inactive); in [7] it was -0.287 (inactive). Also, the z-score is -0.13 (inactive) in assay [8] and -2.97 in [9]. The composite z-score is -0.363 (inactive) in [4] and 0.0253 in assay [10].
As to `C=CCOC(=O)[C@@H]1[C@H]2C(=O)O[C@H](c3ccccc3)[C@H](c3ccccc3)N2[C@H](c2ccc(OCCOC(=O)[C@@H]3C[C@@H]4C(=O)N5CCC[C@H]5C(=O)N4[C@@H]3c3ccc(O)cc3)cc2)[C@@]12C(=O)Nc1ccc(I)cc12`, the z-score in assay [1] is 0.339; in assay [2] it was 0.155 (inactive); in assay [3], -0.446 (inactive); in assay [5], 2.65 (inactive); in assay [6], -0.468 (inactive); in assay [7], 0.65 (inactive). In addition, the z-score is 1.72 (inactive) in assay [8] and 1.28 in assay [9]. For the same compound, the composite z-score in assay [4] is -0.326 (inactive); in assay [10], -0.059.
With `Cc1ccc(C(C)CC(O)C2C=CC3C(=O)N(c4ccccc4)C(=O)C3N2Nc2ccc([N+](=O)[O-])cc2)o1` (stereo not given), the z-score in assay [1] was 0.836; in [2], 0.124 (inactive); in [3] it was -0.171 (inactive); in assay [5] it was 1.14 (inactive); in [6], 0.315 (inactive); in assay [7], -0.975 (inactive). In addition, the values for the z-score in [8] and in assay [9] were 0.178 (inactive) and 0.263, respectively. Moreover, the composite z-score was -0.071 (inactive) in assay [4] and 0.152 in [10].
Regarding `C=C[C@H](COC(C)=O)N(C(=O)OC(C)(C)C)S(=O)(=O)c1ccc(Br)cc1`, the z-score in [1] is 0.738; in [2], -0.705 (inactive); in [3], -0.76 (inactive); in [5], -0.621 (inactive); in assay [6] it was 0.625 (inactive); in assay [7], 0.623 (inactive). Also, the z-score in [8] was 0.386 (inactive); in assay [9], -0.17. The composite z-score in assay [4] was -0.0237 (inactive); in assay [10] it was 0.137.
As for `C=C(COC)/C(=C/C[C@@H](OC(C)=O)c1ccc(OCCO)cc1)c1cc(C(=O)OC)ccc1OC`, the z-score in [1] is 0.453; in assay [2], 0.166 (inactive); in assay [3], -0.252 (inactive); in assay [5], 0.862 (inactive); in [6] it was 0.303 (inactive); in assay [7], 0.193 (inactive). The z-score in [8] was 0.0514 (inactive); in assay [9], -0.395. Moreover, the composite z-score was -0.72 (inactive) in assay [4] and -0.353 in [10].
As to `CS(=O)(=O)CCOC(=O)C1=CC(CCCO)=CC(c2ccc(CN3CCCC3)cc2)N(Cc2cc3c(cc2Br)OCO3)C=C1C(=O)OCCS(C)(=O)=O` (stereo not given), the z-score was 0.0305 in assay [1]; -3.3 (inactive) in [2]; 0.56 (inactive) in [3]; -0.66 (inactive) in assay [5]; 0.526 (inactive) in assay [6]; 0.549 (inactive) in assay [7]. Further, the z-score was 0.325 (inactive) in assay [8] and 1.31 in assay [9]. The composite z-score in [4] is -4.55 (inactive); in assay [10], -0.0773.
